For 18 compounds, growth results are on record in PubChem BioAssay (NCI).

Compounds without any hit were thinned out: in the full panel of roughly 83,000, 20% have a hit.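 Treatment: one concentration, 48 hours, 96-well format. Scoring: percent growth, with anything below 10 considered active.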 Active and inactive are the calls of the source.

The subject of the first assay is T-47D breast. Nature of the assay: NCI-60 one-dose screen, 48 h (100 = growth as untreated, 0 = no growth, -100 = all killed). To be noted: 10 µM unless noted.
Regarding `CC12CCCC(CC(=O)c3[nH]c4ccccc4c31)C2` (stereo not drawn), the growth is 24.1% (inactive).

As for `CC(C)(C)N1CCC1C(N)=O` (stereo not drawn), the growth was 99.5% (inactive).

For the compound `C=C1CCC2C(C)(CO)C(O)CCC2(C)C1C/C=C1/C(=O)OCC1Oc1ccccc1C` (stereo not drawn), the growth was 84.9% (inactive).

On to `Oc1ccc2cc(Br)ccc2c1-c1c(O)ccc2cc(Br)ccc12`, for which the growth is 57.9% (inactive).

With `O=[N+]([O-])c1ccc(/C=C/C2(CCl)OCCO2)cc1`, the growth was 95.1% (inactive).

`O=C(NNC(=O)N1c2ccccc2C=Cc2ccccc21)c1ccc2ccccc2c1`: the growth is 87.4% (inactive).

`CCN(CC)CCC(CNc1ccnc2cc(Cl)ccc12)c1ccc(Cl)cc1` (stereo not drawn): the growth is -76% (active).

The subject of a further assay is BT-549 breast. The assay is described as above. Particulars: 10 µM unless noted.
As to `COc1ccc(NC(=O)CSc2nc(-c3ccc(OC)c(OC)c3)cc(-c3cc(OC)c(OC)c(OC)c3)n2)cc1`, the growth was 95.5% (inactive).

In the case of `CCCOC(=O)n1cccc1`, the growth was 103% (inactive).

On to `COc1cc(Cn2cc3c(c2)-c2oncc2CC3)cc(OC)c1OC`, for which the growth was 36.7% (inactive).

For `O=C(O)Cc1cccc(=O)c(O)c1C(=O)O`, the growth was 102% (inactive).

As to `NNc1cccc(/C=C/c2ccccc2)cc1=O`, the growth is 69.1% (inactive).

With `S=C1CC(=S)NC(=S)N1`, the growth was 110% (inactive).

In the case of `COc1cc(C2CC(c3ccc4c(c3)OCO4)=NN2C(C)=O)cc(OC)c1OC` (stereo not drawn), the growth is 60.7% (inactive).

On to `Nc1nc(=O)c2ccccc2s1`, for which the growth was 101% (inactive).

Regarding `CCOC(=O)C1CCNC(=O)C1=O` (stereo not drawn), the growth was 107% (inactive).

`CCCCCCCCCCCCCCCCNC(=O)OC(C)C`: the growth was 95.8% (inactive).

Regarding `Nc1nc(-c2ccccc2)c(CCCOc2ccc(NC(=O)CBr)cc2)c(=O)[nH]1`, the growth was 100% (inactive).
